Results published in PubChem BioAssay (EPA / NIEHS).
“And” between values parts separate entries of the source, which are not always exact repeats. Equal entries are not always repeated. Inconclusive results are not listed. More than one record can exist for a structure, and the calls need not agree. The source made the active and inactive calls. The calls were made as follows, unless noted: active = hit-call score of the fitted dose curve at least 0.9, where 1 is the maximum; inconclusive = response in the unintended direction; inactive = score below 0.9.

Experiments:
[1] = system: zebrafish Estrogen Receptor (ER2a), gene 317734; assay: ATG_zfER2a_XSP2: Attagene TRANS-FACTORIAL Multi-Species (XSP2) HepG2 Assay for zebrafish Estrogen Receptor (ER2a) (AID 2283818);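 also: hits raise reporter mRNA so AC50 reflects activation of zebrafish ER2a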
Outline: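 HepG2 cells transiently transfected with GAL4-UAS reporter units and chimeric zebrafish ER2a-Gal4, exposed 24 h; medium contains 3 nM 6-alpha-fluorotestosterone and 1.5 nM norgestrel. Reporter mRNA quantified by RT-PCR, HpaI digestion, capillary electrophoresis; gain versus DMSO.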

[2] = system: frog Estrogen Receptor (ER), gene 398734; assay: ATG_frER1_XSP2: Attagene TRANS-FACTORIAL Multi-Species (XSP2) HepG2 Assay for frog Estrogen Receptor (ER) (AID 2283821);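 also: hits raise reporter mRNA above DMSO baseline so potency means agonist or activator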
Outline: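 Steps: transfect HepG2 with multiple reporter transcription units; treat with chemical for 24 h; isolate RNA, reverse-transcribe, PCR-amplify, label with 6-FAM, digest with HpaI; resolve fragments by capillary electrophoresis. Signal is scored against DMSO.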

[3] = ATG_M_19_XSP2: Attagene TRANS-FACTORIAL Multi-Species (XSP2) HepG2 Assay for M32 Transcription Factor (Internal Marker) (AID 2283822)
Outline: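 Internal background marker in a multi-species nuclear receptor TRANS panel: transfected HepG2 cells exposed 24 h, with 3 nM 6-alpha-fluorotestosterone and 1.5 nM norgestrel present. Readout is RT-PCR of reporter transcripts resolved by capillary electrophoresis, gain-of-signal versus DMSO.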

[4] = system: zebrafish Estrogen Receptor (ER2b), gene 317733; assay: ATG_zfER2b_XSP2: Attagene TRANS-FACTORIAL Multi-Species (XSP2) HepG2 Assay for zebrafish Estrogen Receptor (ER2b) (AID 2283823);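 also: fitted upward as reporter gain over DMSO so potency reflects activation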
Outline: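 HepG2 human liver cells transiently transfected with multiplexed GAL4-UAS reporter units expressing chimeric NR-Gal4 proteins; compounds dosed for 24 h. Reporter mRNA quantified by RT-PCR, 6-FAM labelling and capillary electrophoresis; gain-of-signal fitted against DMSO baseline.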

[5] = target: Estrogen receptor (Homo sapiens) (UniProt P03372); assay: ATG_hERa_XSP2: Attagene TRANS-FACTORIAL Multi-Species (XSP2) HepG2 Assay for human Estrogen Receptor (ERa) (AID 2283827)
Outline: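 HepG2 cells transiently transfected with multiplexed GAL4-UAS reporters driven by chimeric receptor-Gal4 proteins, dosed 24 h with 3 nM 6-alpha-fluorotestosterone and 1.5 nM norgestrel present. Reporter mRNA by RT-PCR and capillary electrophoresis; gain-of-signal fit versus DMSO.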

[6] = system: frog Estrogen Receptor (ER2), gene 100174814; assay: ATG_frER2_XSP2: Attagene TRANS-FACTORIAL Multi-Species (XSP2) HepG2 Assay for frog Estrogen Receptor (ER2) (AID 2283828)
Outline: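 Multiplexed transactivation in HepG2: frog estrogen receptor fused to Gal4 drives a UAS reporter. Signal is reporter mRNA after 24 h treatment.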

[7] = target: Peroxisome proliferator-activated receptor gamma (Homo sapiens) (UniProt P37231); assay: ATG_hPPARg_XSP2: Attagene TRANS-FACTORIAL Multi-Species (XSP2) HepG2 Assay for human Peroxisome Proliferator-activated Receptor gamma (PPARg) (AID 2283829);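 also: actives raise reporter mRNA above DMSO so AC50 reflects PPARg activation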
Outline: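 Reporter transcripts were measured by RT-PCR, fluorescent labeling, HpaI digestion and capillary electrophoresis, relative to DMSO, 24 h post-dosing. Transiently transfected HepG2 expressed NR-Gal4 chimeras regulating GAL4-UAS reporters; medium contained 3 nM 6-alpha-fluorotestosterone plus 1.5 nM norgestrel.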

[8] = target: mouse Peroxisome Proliferator-activated Receptor gamma (PPARg), Pparg (gene 19016) (UniProt P37238); assay: ATG_mPPARg_XSP2: Attagene TRANS-FACTORIAL Multi-Species (XSP2) HepG2 Assay for mouse Peroxisome Proliferator-activated Receptor gamma (PPARg) (AID 2283830);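 also: hits are gains in reporter mRNA above DMSO so AC50 marks activation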
Outline: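 HepG2 cells transiently transfected with GAL4-UAS reporter units for chimeric NR-Gal4 proteins including mouse PPARg, exposed 24 h; medium contained 3 nM 6-alpha-fluorotestosterone and 1.5 nM norgestrel. Reporter mRNA quantified by RT-PCR, HpaI digestion and capillary electrophoresis, vs DMSO.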

[9] = target: Nuclear receptor subfamily 1 group I member 2 (Mus musculus) (UniProt O54915); assay: ATG_mPXR_XSP2: Attagene TRANS-FACTORIAL Multi-Species (XSP1) HepG2 Assay for mouse Pregnane X Receptor (PXR) (AID 2283831)
Outline: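 Reporter transcripts measured after 24 h dosing by RT-PCR with 6-FAM labelling, HpaI digestion and capillary electrophoresis. Transiently transfected HepG2 with NR-Gal4 chimeras; increase over DMSO baseline scored.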

[10] = target: zebrafish Thyroid Hormone Receptor alpha (TRa), thraa (gene 30670) (UniProt Q98867); assay: ATG_zfTRa_XSP2: Attagene TRANS-FACTORIAL Multi-Species (XSP1) HepG2 Assay for zebrafish Thyroid Hormone Receptor alpha (TRa) (AID 2283832);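 also: actives raise zebrafish TRa-Gal4 reporter transcript above DMSO baseline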
Outline: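 Chimeric receptor-Gal4 activity was assessed in transfected human liver HepG2 cells 24 h after dosing, using reporter transcript levels detected by RT-PCR and capillary electrophoresis. DMSO served as baseline.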

[11] = system: zebrafish Peroxisome Proliferator-activated Receptor gamma (PPARg), gene 557037; assay: ATG_zfPPARg_XSP2: Attagene TRANS-FACTORIAL Multi-Species (XSP2) HepG2 Assay for zebrafish Peroxisome Proliferator-activated Receptor gamma (PPARg) (AID 2283833);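 also: actives increase reporter signal over DMSO so AC50 reflects activation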
Outline: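 After 24 h chemical exposure, RNA from transiently transfected HepG2 (chimeric NR-Gal4 TRANS reporters) was reverse-transcribed, PCR-amplified, 6-FAM-labelled, HpaI-cut and sized by capillary electrophoresis. Induction was scored in the positive direction relative to DMSO.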

[12] = system: turtle Thyroid Hormone Receptor, alpha (TRa), gene 101949057; assay: ATG_trTRa_XSP2: Attagene TRANS-FACTORIAL Multi-Species (XSP1) HepG2 Assay for turtle Thyroid Hormone Receptor, alpha (TRa) (AID 2283834);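 also: hits raise reporter mRNA over the DMSO baseline so AC50 marks activators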
Outline: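 Turtle TRa-Gal4 chimera activity in transfected human HepG2 cells: reporter transcripts quantified by RT-PCR, 6-FAM labelling and capillary electrophoresis 24 h post-dosing; positive direction versus DMSO, medium containing 3 nM 6-alpha-fluorotestosterone and 1.5 nM norgestrel.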

[13] = ATG_M_61_XSP2: Attagene TRANS-FACTORIAL Multi-Species (XSP2) HepG2 Assay for M61 Transcription Factor (Internal Marker) (AID 2283835; active = hit-call score of the fitted dose curve at least 0.9, where 1 is the maximum; inactive = score below 0.9;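 also: active means a rise in signal above the DMSO baseline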)
Outline: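 First, HepG2 cells are transfected with reporter units under GAL4-UAS control. Next, chemicals are applied for 24 h. Then total RNA is reverse-transcribed, amplified, fluorescently labelled and sized by capillary electrophoresis, with gain of signal scored against DMSO.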

[14] = target: zebrafish Thyroid Hormone Receptor beta (TRb), thrb (gene 30607) (UniProt Q9PVE4); assay: ATG_zfTRb_XSP2: Attagene TRANS-FACTORIAL Multi-Species (XSP1) HepG2 Assay for zebrafish Thyroid Hormone Receptor beta (TRb) (AID 2283836)
Outline: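 Fluorescence of labelled reporter cDNA fragments, separated by capillary electrophoresis, gives mRNA induction from exogenous NR-Gal4 chimeras in transiently transfected HepG2 cells after 24 h dosing; 3 nM 6-alpha-fluorotestosterone and 1.5 nM norgestrel included in the run.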

[15] = ATG_XTT_Cytotoxicity_XSP2: Cytotoxicity Assessment in the Attagene TRANS-FACTORIAL Multi-Species (XSP2) HepG2 Assay (AID 2283837)
Outline: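 HepG2 cells, transiently transfected with multiple reporter constructs, exposed to chemical for 24 h. Cell number assessed with XTT fluorescence read-out; loss of signal fitted relative to DMSO.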

[16] = target: human Thyroid hormone Receptor alpha (TRa), THRA (gene 7067) (UniProt P10827); assay: ATG_hTRa_XSP2: Attagene TRANS-FACTORIAL Multi-Species (XSP2) HepG2 Assay for human Thyroid hormone Receptor alpha (TRa) (AID 2283838)
Outline: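 HepG2 cells transiently transfected with multiplexed GAL4-UAS reporter units and exogenous NR-GAL4 chimeras; 24 h chemical exposure with 3 nM 6-alpha-fluorotestosterone and 1.5 nM norgestrel present. Reporter mRNA measured by RT-PCR, FAM labelling, HpaI digestion, capillary electrophoresis; gain-of-signal versus DMSO.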

[17] = target: frog Thyroid hormone Receptor alpha (TRa), thra-a (gene 397942) (UniProt P15204); assay: ATG_frTRa_XSP2: Attagene TRANS-FACTORIAL Multi-Species (XSP2) HepG2 Assay for frog Thyroid hormone Receptor alpha (TRa) (AID 2283839)
Outline: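 Reporter transcripts were measured by RT-PCR with capillary electrophoresis after 24 h dosing of HepG2 carrying transiently transfected multi-reporter units, including a chimeric frog TRa-GAL4 construct. Activity was taken as increase over DMSO vehicle.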

[18] = target: human Thyroid hormone Receptor beta (TRb), THRB (gene 7068) (UniProt P10828); assay: ATG_hTRb_XSP2: Attagene TRANS-FACTORIAL Multi-Species (XSP2) HepG2 Assay for human Thyroid hormone Receptor beta (TRb) (AID 2283840);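 also: actives raise reporter mRNA so potency reflects agonist-like gain of signal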
Outline: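 Activity of exogenous human TRb–Gal4 fusion measured by reporter mRNA from RT-PCR and capillary electrophoresis, 24 h after dosing transfected HepG2. 6-alpha-fluorotestosterone (3 nM) and norgestrel (1.5 nM) present. Gain-of-signal fit relative to DMSO.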

Sequence of frog Thyroid hormone Receptor alpha (TRa), thra-a (gene 397942) (P15204 whole entry, looked up, the tested form may be a part): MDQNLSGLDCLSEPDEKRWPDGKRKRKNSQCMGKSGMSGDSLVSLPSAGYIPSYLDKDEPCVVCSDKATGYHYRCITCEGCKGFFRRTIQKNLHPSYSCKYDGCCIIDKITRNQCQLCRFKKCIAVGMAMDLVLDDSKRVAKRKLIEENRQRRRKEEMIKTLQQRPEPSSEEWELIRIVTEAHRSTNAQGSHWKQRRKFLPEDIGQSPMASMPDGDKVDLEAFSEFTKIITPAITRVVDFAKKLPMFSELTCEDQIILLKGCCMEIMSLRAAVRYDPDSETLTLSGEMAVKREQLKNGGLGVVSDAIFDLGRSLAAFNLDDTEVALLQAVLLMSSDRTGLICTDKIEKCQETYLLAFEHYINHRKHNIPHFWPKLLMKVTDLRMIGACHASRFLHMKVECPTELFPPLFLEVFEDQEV
Sequence of Peroxisome proliferator-activated receptor gamma (Homo sapiens) (P37231 whole entry, looked up, the tested form may be a part): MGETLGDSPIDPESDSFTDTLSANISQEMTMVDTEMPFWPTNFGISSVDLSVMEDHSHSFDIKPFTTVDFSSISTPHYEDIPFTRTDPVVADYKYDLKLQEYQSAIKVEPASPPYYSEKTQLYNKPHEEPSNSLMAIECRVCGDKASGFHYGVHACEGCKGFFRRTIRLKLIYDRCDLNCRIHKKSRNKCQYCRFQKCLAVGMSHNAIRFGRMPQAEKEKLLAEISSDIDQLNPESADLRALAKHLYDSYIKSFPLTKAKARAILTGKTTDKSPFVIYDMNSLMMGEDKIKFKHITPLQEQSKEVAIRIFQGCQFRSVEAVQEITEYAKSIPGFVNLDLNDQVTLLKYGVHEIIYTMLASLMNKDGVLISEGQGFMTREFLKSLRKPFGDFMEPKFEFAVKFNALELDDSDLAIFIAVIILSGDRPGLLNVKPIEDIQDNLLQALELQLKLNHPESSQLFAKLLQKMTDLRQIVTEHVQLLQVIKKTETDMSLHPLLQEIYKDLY
Sequence of Nuclear receptor subfamily 1 group I member 2 (Mus musculus) (O54915 whole entry, looked up, the tested form may be a part): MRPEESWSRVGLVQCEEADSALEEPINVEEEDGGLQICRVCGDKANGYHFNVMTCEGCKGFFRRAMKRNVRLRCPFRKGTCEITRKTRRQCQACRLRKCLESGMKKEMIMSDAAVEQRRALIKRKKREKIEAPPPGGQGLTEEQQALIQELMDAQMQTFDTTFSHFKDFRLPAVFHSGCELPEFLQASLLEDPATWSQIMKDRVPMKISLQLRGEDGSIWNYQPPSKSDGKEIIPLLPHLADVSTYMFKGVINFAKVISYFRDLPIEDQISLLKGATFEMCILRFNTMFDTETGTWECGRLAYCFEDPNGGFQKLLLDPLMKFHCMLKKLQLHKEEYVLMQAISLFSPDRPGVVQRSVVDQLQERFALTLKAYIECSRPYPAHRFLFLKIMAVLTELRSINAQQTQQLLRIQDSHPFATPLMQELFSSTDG
Sequence of zebrafish Thyroid Hormone Receptor alpha (TRa), thraa (gene 30670) (Q98867 whole entry, looked up, the tested form may be a part): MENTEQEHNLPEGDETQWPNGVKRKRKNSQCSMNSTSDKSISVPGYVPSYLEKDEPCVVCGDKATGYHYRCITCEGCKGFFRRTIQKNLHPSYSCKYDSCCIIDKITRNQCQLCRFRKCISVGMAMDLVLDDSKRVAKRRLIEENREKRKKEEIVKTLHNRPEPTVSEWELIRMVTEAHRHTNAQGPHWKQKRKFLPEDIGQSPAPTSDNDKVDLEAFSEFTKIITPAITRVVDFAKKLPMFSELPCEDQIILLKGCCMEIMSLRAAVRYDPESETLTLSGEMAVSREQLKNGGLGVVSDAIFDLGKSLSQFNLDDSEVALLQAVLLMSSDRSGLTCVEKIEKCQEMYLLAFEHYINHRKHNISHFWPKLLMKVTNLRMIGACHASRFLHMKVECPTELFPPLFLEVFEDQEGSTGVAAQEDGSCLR
Sequence of mouse Peroxisome Proliferator-activated Receptor gamma (PPARg), Pparg (gene 19016) (P37238 whole entry, looked up, the tested form may be a part): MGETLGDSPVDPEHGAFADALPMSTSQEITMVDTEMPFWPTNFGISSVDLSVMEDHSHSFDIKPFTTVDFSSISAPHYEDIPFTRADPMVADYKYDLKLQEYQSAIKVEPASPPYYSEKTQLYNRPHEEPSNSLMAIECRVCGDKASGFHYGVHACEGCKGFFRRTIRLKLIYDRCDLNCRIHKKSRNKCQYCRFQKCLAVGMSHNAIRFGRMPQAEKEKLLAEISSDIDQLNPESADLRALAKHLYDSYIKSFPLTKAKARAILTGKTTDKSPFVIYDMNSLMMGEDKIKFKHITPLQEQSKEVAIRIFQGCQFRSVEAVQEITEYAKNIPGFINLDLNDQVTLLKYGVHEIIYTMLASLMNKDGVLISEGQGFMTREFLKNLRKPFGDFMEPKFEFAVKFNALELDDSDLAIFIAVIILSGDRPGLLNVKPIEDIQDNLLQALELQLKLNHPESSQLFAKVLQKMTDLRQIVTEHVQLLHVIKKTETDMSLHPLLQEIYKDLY
Sequence of Estrogen receptor (Homo sapiens) (P03372 whole entry, looked up, the tested form may be a part): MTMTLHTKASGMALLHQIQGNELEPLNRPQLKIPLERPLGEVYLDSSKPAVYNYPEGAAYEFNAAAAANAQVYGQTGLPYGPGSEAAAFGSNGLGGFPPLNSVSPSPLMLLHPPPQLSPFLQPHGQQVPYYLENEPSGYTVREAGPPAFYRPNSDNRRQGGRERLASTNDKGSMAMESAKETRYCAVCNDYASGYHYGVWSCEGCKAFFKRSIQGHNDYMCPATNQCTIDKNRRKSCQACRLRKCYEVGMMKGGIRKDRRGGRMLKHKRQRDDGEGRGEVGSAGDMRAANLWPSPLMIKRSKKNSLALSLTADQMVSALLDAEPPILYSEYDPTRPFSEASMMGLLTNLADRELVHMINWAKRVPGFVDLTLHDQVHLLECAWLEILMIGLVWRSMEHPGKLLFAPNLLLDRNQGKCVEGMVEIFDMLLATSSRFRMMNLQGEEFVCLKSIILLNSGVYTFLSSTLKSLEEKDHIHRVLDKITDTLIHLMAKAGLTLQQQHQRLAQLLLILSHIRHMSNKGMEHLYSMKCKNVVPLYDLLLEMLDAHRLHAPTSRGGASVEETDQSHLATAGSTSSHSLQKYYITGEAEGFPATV
Sequence of human Thyroid hormone Receptor alpha (TRa), THRA (gene 7067) (P10827 whole entry, looked up, the tested form may be a part): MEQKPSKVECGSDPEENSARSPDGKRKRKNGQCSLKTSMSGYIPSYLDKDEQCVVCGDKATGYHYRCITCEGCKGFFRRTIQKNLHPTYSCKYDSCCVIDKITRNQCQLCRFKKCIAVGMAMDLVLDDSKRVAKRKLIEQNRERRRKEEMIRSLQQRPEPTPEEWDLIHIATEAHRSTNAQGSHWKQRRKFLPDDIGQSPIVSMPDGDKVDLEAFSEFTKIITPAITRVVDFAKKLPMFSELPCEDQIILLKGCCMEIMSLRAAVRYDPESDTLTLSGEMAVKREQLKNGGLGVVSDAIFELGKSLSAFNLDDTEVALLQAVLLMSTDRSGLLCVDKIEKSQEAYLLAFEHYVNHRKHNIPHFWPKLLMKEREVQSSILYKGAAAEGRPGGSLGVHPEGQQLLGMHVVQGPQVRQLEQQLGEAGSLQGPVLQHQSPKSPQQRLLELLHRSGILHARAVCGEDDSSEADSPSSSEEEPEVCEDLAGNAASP
Sequence of zebrafish Thyroid Hormone Receptor beta (TRb), thrb (gene 30607) (Q9PVE4 whole entry, looked up, the tested form may be a part): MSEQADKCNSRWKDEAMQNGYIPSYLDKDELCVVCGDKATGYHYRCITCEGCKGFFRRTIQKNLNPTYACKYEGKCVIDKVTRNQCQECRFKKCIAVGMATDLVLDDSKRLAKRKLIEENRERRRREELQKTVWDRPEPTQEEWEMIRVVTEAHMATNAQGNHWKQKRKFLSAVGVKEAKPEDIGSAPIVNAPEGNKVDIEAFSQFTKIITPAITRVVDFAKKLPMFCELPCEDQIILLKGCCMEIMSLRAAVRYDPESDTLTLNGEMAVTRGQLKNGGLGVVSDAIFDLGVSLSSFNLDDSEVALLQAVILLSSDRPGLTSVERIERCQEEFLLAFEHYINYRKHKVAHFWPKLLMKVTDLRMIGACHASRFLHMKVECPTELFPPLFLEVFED
Sequence of human Thyroid hormone Receptor beta (TRb), THRB (gene 7068) (P10828 whole entry, looked up, the tested form may be a part): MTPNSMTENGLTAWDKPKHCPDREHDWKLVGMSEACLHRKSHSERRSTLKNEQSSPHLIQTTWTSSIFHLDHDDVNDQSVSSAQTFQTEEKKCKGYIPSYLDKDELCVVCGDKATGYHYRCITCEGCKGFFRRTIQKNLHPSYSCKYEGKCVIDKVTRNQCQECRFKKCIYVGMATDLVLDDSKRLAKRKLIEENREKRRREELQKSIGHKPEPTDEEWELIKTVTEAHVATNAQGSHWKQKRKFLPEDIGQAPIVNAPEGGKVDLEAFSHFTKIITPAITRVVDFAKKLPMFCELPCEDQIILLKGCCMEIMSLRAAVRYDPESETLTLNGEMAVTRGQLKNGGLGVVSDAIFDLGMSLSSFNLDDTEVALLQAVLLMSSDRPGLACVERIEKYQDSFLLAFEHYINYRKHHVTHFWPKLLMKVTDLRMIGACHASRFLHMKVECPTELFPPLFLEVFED

COC(=O)c1c(C)cc(O)c(C)c1O
AC50 [1]: 7.57 µM (active) and 27.3 µM (active)
AC50 [2]: 12.1 µM (active) and 17.5 µM (active)
outcome [3]: inactive
AC50 [4]: 39.7 µM (active) and 71.2 µM (active)
AC50 [5]: 10.5 µM (active) and 53.7 µM (active)
AC50 [6]: 27.7 µM (active) and 27.2 µM (active)
AC50 [7]: 100 µM (active) and 66.6 µM (active)
AC50 [8]: 64.5 µM (active)
outcome [8]: inactive
AC50 [9]: 10.7 µM (active) and 27.3 µM (active)
outcome [10]: inactive
outcome [11]: inactive
outcome [12]: inactive
outcome [13]: inactive
outcome [14]: inactive
outcome [15]: inactive
outcome [16]: inactive
outcome [17]: inactive
outcome [18]: inactive
